D3 antag: qHTS of D3 Dopamine Receptor Antagonist: qHTS. D(3) dopamine receptor (Homo sapiens), P35462. D3R cells, DiscoveRx beta-arrestin luminescence, antagonist mode; stronger effect = lower value. max response, negative = inhibition, %. actives 2.5% (n = 360,000). AID 652054, 2013; in the data active = max response below about -50%; inconclusive = no clear call, values can overlap the other calls; also: % is scaled to controls: 0 for no effect and ±100 for the full control effect
Target sequence (P35462 whole entry, looked up): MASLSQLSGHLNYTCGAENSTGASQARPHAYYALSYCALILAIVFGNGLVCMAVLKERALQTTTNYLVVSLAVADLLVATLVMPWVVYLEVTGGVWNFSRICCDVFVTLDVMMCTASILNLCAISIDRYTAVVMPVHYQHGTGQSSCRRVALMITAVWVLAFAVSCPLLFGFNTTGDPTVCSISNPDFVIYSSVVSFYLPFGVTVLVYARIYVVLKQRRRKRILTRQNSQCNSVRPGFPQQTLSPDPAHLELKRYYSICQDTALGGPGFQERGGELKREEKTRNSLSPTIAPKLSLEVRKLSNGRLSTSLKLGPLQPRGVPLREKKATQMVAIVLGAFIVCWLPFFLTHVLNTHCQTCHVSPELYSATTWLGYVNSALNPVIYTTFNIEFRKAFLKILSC
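Cells expressing the human receptor were seeded at 1500 cells/well, incubated overnight at 37 degrees C in 5% CO2, then exposed to library compounds with dopamine controls for 90 minutes at 37 degrees C before luminescent detection.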
TDP1 cell CPT: qHTS for Inhibitors of human tyrosyl-DNA phosphodiesterase 1 (TDP1): qHTS in cells in presence of CPT. chicken DT40 Tdp1-/-;hTDP1 cells + 20 nM CPT, ATP luminescence, 48 h. Potency, µM (titrated, usually from 46.2 µM), for inactives: at the top dose activity change, negative = growth inhibition, usual class: inhibitors. actives 12% (n = 420,000); also: potency is read from the fitted curve at half-maximal effect; % is scaled to controls: 0 for no effect and ±100 for the full control effect; nearly all actives have a fitted effect of over 55% in size
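Chicken DT40 Tdp1-/- cells stably complemented with human TDP1 were seeded at 400 cells/well in medium containing 20 nM camptothecin, exposed to pin-transferred compounds, and grown at 37 °C for at least 48 hr. Viability was read as ATP luminescence.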
D3 ag: qHTS of D3 Dopamine Receptor Agonist: qHTS. max activation, %. D3R DiscoveRx beta-arrestin cells, luminescence, 90 min. D(3) dopamine receptor (Homo sapiens), P35462. actives 0.58% (n = 410,000); in the data active = max activation above about 30%; also: 0% is about no effect
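Agonist mode: compounds and dopamine controls were applied to plated cells for 90 min at 37 degrees C after an overnight attachment at 1500 cells/well. Luminescent read-out followed 30 - 60 minutes at room temperature with DiscoveRx detection reagent.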
DT40 TDP1 no CPT: qHTS for Inhibitors of human tyrosyl-DNA phosphodiesterase 1 (TDP1): qHTS in cells in absence of CPT. Potency, µM (top dose mostly 46.2 µM), for inactives: at the top dose activity change, negative = growth inhibition, hits mostly inhibitors. DT40 Tdp1-/- hTDP1 cells, no CPT, ATP luminescence, 48 h. AID 686978, 2013. actives 15% (n = 420,000); also: potency is read from the fitted curve at half-maximal effect; % is scaled to controls: 0 for no effect and ±100 for the full control effect; nearly all actives have a fitted effect of over 55% in size
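Compound effects on proliferation are scored in DT40 Tdp1-/-;hTDP1 cells in the absence of CPT. ATP levels (CellTiter-Glo luminescence) are recorded after a ≥48 hr, 37 °C incubation.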
ClpP mod: qHTS Assay for Activators of ClpP. Potency, µM (top dose mostly 57.5 µM), for inactives: at the top dose activity change, negative = active. actives 1.9% (n = 340,000). purified B. subtilis ClpP, FRET peptide cleavage, 20 min; active = well fitted falling curve with a large enough effect; inconclusive = small, poorly fitted or top-dose-only effect; inactive = no such curve, though single readings can be large or run the other way; also: potency is read from the fitted curve at half-maximal effect; the source files actives as falling curves though it sought activators and does not explain the sign; nearly all actives have a fitted effect of over 65% in size
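Buffer: 100 mM Tris/HCl pH8, 100 mM KCl, 0.05% low protease BSA, 2.5% glycerol, 0.01% Tween-20. ClpP 10 microg/mL final; 20 min RT; delta FRET normalized to ADEP and DMSO controls.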
IL-1B inflam inh: qHTS for Inhibitors of Inflammasome Signaling: IL-1-beta AlphaLISA Primary Screen; THP-1 LPS/ATP IL-1B secretion, AlphaLISA, 16 h; stronger effect = lower value; activity change, % at 57.5 µM; actives 4.7% (n = 360,000); AID 743279, 2014; in the data active = activity change below about -50%; inconclusive = mostly about -30% to -49%; also: % is scaled to controls: 0 for no effect and ±100 for the full control effect
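Secreted IL-1B measured by AlphaLISA bead assay after 16 h compound exposure of THP-1 cells; compounds (final up to 57.5 uM) added 1 h before LPS (250 ng/mL) and ATP (1.25 mM) stimulation; lower signal means less secretion.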
* marks the source's active call; other numbers are inactive results; i = inactive; u = inconclusive; x = no result shown; [ ] = dose if it differs, or a comment. In the library only some 21% were active in any assay of this set; here they are far more common. Unless noted, calls follow the shape of the dose curve; as a rule, active = well fitted inhibition curve with a large enough effect; inconclusive = small, poorly fitted or top-dose-only effect; inactive = flat fitted curve, though single readings scatter.

SMILES | D3 antag | TDP1 cell CPT | D3 ag | DT40 TDP1 no CPT | ClpP mod | IL-1B inflam inh
O=c1oc2ccccc2c(N2CCCCC2)c1CN1CCCC1 | -21 | -16% | -38 | -9% | -4% | -8
CC(=O)Nc1ccc(S(=O)(=O)NC2(C(F)(F)F)C(=O)Nc3c2c(=O)[nH]c(=O)n3-c2ccc(C)cc2)cc1 (centres undefined) | x | -7% | 10 | 12% | -5% | x
COc1cc2c(cc1NC(=O)c1ccncc1)oc1ccccc12 | -6 | u | 3 | 21µM* | -8% | -17
O=C(c1[nH]ncc1-c1ccccc1)C1CO1 (centres undefined) | -14 | 9.2µM* | 12 | 13µM* | x | -73*
CC(C)(C)OC(=O)NCCCCCc1cn(CC(=O)NCCCCCCCCCCC(=O)N2CCN(C(=O)OC(C)(C)C)CC2)nn1 | 11 | 5.8µM* | 1 | 6.5µM* | -1% | 22
CCOC(=O)c1c(C)[nH]c(C)c1S(=O)(=O)NCC1CCN(Cc2ccccc2OC)CC1 | -26 | u | -13 | 4% | -3% | u
Cc1ccc(Cl)cc1N1CCN(C(=O)CN2C(=O)COc3ccc(S(=O)(=O)N4CCC(C)CC4)cc32)CC1 | x | x | -1 | x | -1% | x
CCN(CC)S(=O)(=O)c1cc(C)ccc1NC(=S)Nc1cccnc1 | 5 | u | 8 | u | x | -5
CCC(CC)C(=O)Nc1nc(-c2ccc3c(c2)CCN3C(=O)C2CC2)c(C)s1 | -2 | u | 0 | 23µM* | -1% | 49
CCOc1ccc(NC(=O)c2sc3nc4n(c(=O)c3c2C)CCC4)cc1 | -12 | u | -11 | -13% | 0% | -12
CC(NC(=O)c1ccc(C(=O)c2ccccc2)cc1)c1ccc(S(N)(=O)=O)cc1 (centres undefined) | -3 | -24% | -14 | u | x | -52*
COc1cccc2cc(C(=O)CS(=O)(=O)c3ccc(Cl)cc3)c(=O)oc12 | 9 | u | -1 | u | 1% | -6
CC(C)=N/N=C1/NC(=O)C(c2ccccc2)S1 (centres undefined) | u | u | -17 | 16µM* | -2% | 0
COc1cc(OC)cc(C(=O)NC(=S)Nc2cc3oc4ccccc4c3cc2OC)c1 | 22 | -16% | 8 | 9% | -9% | 9
COC(=O)c1cc(C(=O)OC)n(Cc2ccc(Cl)cc2Cl)n1 | -21 | -19% | -16 | 2% | 1% | 4
COc1ccc(NC(=S)Nc2ccccc2SC)c(OC)c1 | 12 | -27% | 5 | u | 1% | 24
CN(C)CCCN=Cc1c(O)n(Cc2ccccc2)c(=O)c2ccccc12 | -27 | u | -3 | 7% | 25µM* | u
CCC(C)c1ccc(NC(=S)NCCn2cc(Br)cn2)cc1 (centres undefined) | -29 | 21µM* | -4 | 15µM* | x | -52*
COc1ccc(/C=N\NC(=O)c2ccccc2)cc1COc1ccccc1 | 18 | u | 2 | u | u | i
C=CCN1CCc2cc(O)c(O)cc2C(c2ccccc2)C1 (centres undefined) | 32 | -3% | 139* | -18% | 0% | 4
CCc1ccc(S(=O)(=O)Nc2cccc(-c3ccc4nnc(C)n4n3)c2)s1 | 13 | 23µM* | 2 | 16µM* | 1% | 49
CCOc1ccc(NC(=O)C2=NN(c3ccccc3)C(=O)CC2)cc1S(=O)(=O)N1CCCCC1 | 0 | u | 4 | u | -1% | -10
CCOC(=O)C1(Cc2cccc(OC)c2)CCN(Cc2cnc(N)nc2)CC1 | -27 | 10% | -10 | -16% | x | -1

Source: PubChem BioAssay (National Center for Advancing Translational Sciences (NCATS))
